Among the data in PubChem BioAssay (EPA / NIEHS) are outcome and AC50 values, retold here.

In general, AC50 refers to the midpoint of the concentration-response curve, whichever way the signal moves.

Values joined by “and” are separate entries in the source; they are usually repeats but may differ in a detail not shown here. Identical values can stand only once. Records with an inconclusive call do not appear. Active and inactive are the calls of the source. Rule for the calls: active = hit-call score of the fitted dose curve at least 0.9, where 1 is the maximum; inconclusive = response in the unintended direction; inactive = score below 0.9.

Cellular tumor antigen p53 (Homo sapiens), sequence (P04637 whole entry, looked up, the tested form may be a part): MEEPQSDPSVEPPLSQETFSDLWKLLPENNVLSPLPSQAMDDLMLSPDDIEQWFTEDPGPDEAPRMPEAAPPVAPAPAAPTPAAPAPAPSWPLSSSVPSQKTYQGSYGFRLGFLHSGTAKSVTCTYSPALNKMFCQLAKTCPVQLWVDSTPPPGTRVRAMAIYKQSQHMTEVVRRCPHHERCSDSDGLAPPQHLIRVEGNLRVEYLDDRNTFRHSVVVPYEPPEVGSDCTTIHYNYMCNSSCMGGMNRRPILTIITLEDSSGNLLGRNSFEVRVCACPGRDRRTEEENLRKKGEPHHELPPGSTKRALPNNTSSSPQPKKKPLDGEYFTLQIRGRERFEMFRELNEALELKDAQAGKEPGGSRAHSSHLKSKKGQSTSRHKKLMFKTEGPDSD

This test concerns the target Cellular tumor antigen p53 (Homo sapiens) (UniProt P04637). The test can be described thus: TOX21_p53_BLA_p4_ratio: Tox21 HCT-116 p53 Agonism Beta-lactamase Assay, Ratio, Phase 4 (AID 2283601). An excerpt:
TOX21_p53_BLA_p4 is a cell-based, single-readout assay that uses HCT116, a human intestinal cell line, […] in a 1536-well plate.TOX21_p53_BLA_p4_ratio is an assay readout measuring reporter gene via receptor activity and designed using inducible reporter (beta lactamase induction) detected with GAL4 b-lactamase reporter gene. The signal is derived from the ratio of cleaved (ch2) to uncleaved (ch1)reporter gene substrate used as the measure of target activity.Data from the assay component TOX21_p53_BLA_p4_ratio was analyzed into 1 assay endpoint. This assay endpoint, TOX21_p53_BLA_p4_ratio, was analyzed in the positive analysis fitting direction relative to DMSO as the negative control and baseline of activity. Using a type of inducible reporter, gain-of-signal activity can be used to understand changes in the reporter gene as they relate to the gene TP53. Furthermore, this assay endpoint can be referred to as a primary readout, because this assay has produced multiple assay endpoints where this ratio serves a reporter gene function to understand target activity. To generalize the intended target to other relatable targets, this assay endpoint is annotated to the DNA binding intended target family, where the subfamily is tumor suppressor.
Thawing Method: Place 14 mL of pre-warmed thaw medium into a 15 mL of conical tub. Remove the vial of cells to be thawed from liquid nitrogen and thaw rapidly by placing at 37C in a water bath with gentle agitation for 1-2 minutes. Decontaminate the vial by wiping with 70% ethanol before opening in a biological safety cabinet. Transfer the vial contents drop-wise into 14 mL of thaw medium in a sterile 15-mL conical tub. Centrifuge cells at 900 rpm for 4 minutes and resuspend in thaw medium. Transfer contents to the T75 tissue culture flask containing Thaw Medium and place flask in a humidified 37C/5% CO2 incubator. Switch to growth medium at first passage.Propagation Method: Aspirate medium, rinse once in DPBS, add 0.25% Trypsin/EDTA and swirl to coat the cell evenly. Add an equal volume of Growth Medium to inactivate Trypsin after 2-3 minutes incubation at 37C. Centrifuge cells at 900 rpm for 4 minutes and resuspend in growth medium. Cell should be passage or fed at least twice a week.Assay Protocol: Harvest cells from culture in growth medium and resuspend in assay medium. 2.2 Dispense 4000 cells/5 uL/well into 1536-well black/clear bottom plates using a Multidrop dispenser. After the cells were incubated at 37C for 5 hours, 23 nL of compounds dissolved in DMSO were transferred to the assay plate by a PinTool resulting in a 217-fold dilution. Incubate the plates for 16 hours at 37C, 5% CO2. Add 1 uL of 6X LiveBLAzer FRET B/G (CCF4-AM) Substrate Mixture to each well using a BioRAPTR dispenser and incubate the plates at room temperature for 2 hours. Measure fluorescence intensity at 460 and 530 nm emission and 405 nm excitation by an Envision detector. Data is expressed as the ratio of 460nm/530nm emissions. Add 4 uL of Cell-titer Glo to each well using BioRAPTR and incubate the plates at room temperature for 2 hours. Measure fluorescence intensity by a VewLux plate reader.
With `CCCCCOC(=O)c1ccccc1C(=O)OCCCCC`, the result was inactive.
On the same count and under the same terms, then `Cc1ccc(N=C=O)cc1N=C=O`, with “inactive”; and `CCCCC(CC)COC(=O)c1ccc(C(=O)OCC(CC)CCCC)c(C(=O)OCC(CC)CCCC)c1` (stereo not given), with “inactive”.
On the same count and under the same terms, then `CC(C)N(Cc1ccccc1)C(=O)C(C)(C)C`, with “inactive”.
For the compound `Clc1ccc(C(c2ccc(Cl)cc2)C(Cl)Cl)cc1`, the AC50 was 78.4 µM (active) and 79.1 µM (active).
On the same count and under the same terms, the figure for `CCC[CH2][Sn]([Cl])([CH2]CCC)[CH2]CCC` is 27.7 µM (active) and 25.6 µM (active).
Consider `c1ccc2c(c1)oc1ccccc12`, for which the result was inactive.
The same measure, in the same setting: then `COC(=O)c1ccccc1N`, with “inactive”; and `Cc1ccc(N)c(N)c1`, with “inactive”; and `O=C(Oc1ccc(Br)cc1)N1CCN2CCC1CC2`, with “inactive”.
Still for that read-out and setting: then `Cc1cccc(N)c1N`, with “inactive”.
As for `c1ccc(NNc2ccccc2)cc1`, the outcome was inactive.
Still for that read-out and setting: the entry for `c1ccc2c(c1)-c1cccc3cccc-2c13` is “inactive”; for `C[N+](C)(C)CC1CO1` (stereo not given) it is “inactive”; for `[As]#[In]` it is “inactive”.
Take `Nc1ccc(Oc2ccc(N)cc2)cc1`: the result was inactive.
The same measure, in the same setting: then `CC(C)(O)c1cnn2c(-c3ccc(F)c(-c4c(F)cccc4C#N)c3)cnc2n1`, with “inactive”; and `ClC1=C(Cl)[C@]2(Cl)[C@H]3[C@H]([C@@H]4C=C[C@H]3C4)[C@@]1(Cl)C2(Cl)Cl`, with “inactive”.
`CN(C)[C@@H]1C(=O)C(C(N)=O)=C(O)[C@@]2(O)C(=O)C3=C(O)c4c(O)cccc4[C@@](C)(O)[C@H]3C[C@@H]12`: the outcome was inactive.
The same measure, in the same setting: the entry for `ClCCOCCCl` is “inactive”.
On to `CCCCCCCCn1sccc1=O`, for which the AC50 is 23.7 µM (active) and 46.2 µM (active).
For `CN(C)c1ccccc1`, the result was inactive.
Same read-out and setting: then `C1=Cc2cccc3cccc1c23`, with “inactive”; and `Nc1ccc(Cl)cc1N`, with “inactive”; and `CCN(CC)CCO`, with “inactive”.
Same read-out and setting: then `O=[N+]([O-])c1ccc(Oc2ccc(Cl)cc2Cl)cc1`, with “inactive”; and `CCC(C)c1ccc(O)cc1` (stereo not given), with “inactive”; and `Cc1ccc([N+](=O)[O-])cc1`, with “inactive”.
On the same count and under the same terms, the entry for `OCCCBr` is “inactive”; for `C=CCc1ccc2c(c1)OCO2` it is “inactive”; for `Nc1cc(Cl)cc(C(=O)O)c1Cl` it is “inactive”.
Regarding `Nc1ccc([N+](=O)[O-])cc1`, the result was inactive.
Same read-out and setting: then `c1ccc(N=Nc2ccccc2)cc1`, with “inactive”; and `CCCCOC(=O)c1ccccc1C(=O)OCc1ccccc1`, with “inactive”.
On to `COc1cc(C=O)cc2c1[C@H](COC(N)=O)[C@]1(OC(C)=O)ON2C[C@H]2[C@@H]1N2C(C)=O`, for which the AC50 is 304 nM (active).
Turning to `CS(=O)(=O)NC(=O)c1cc(Oc2ccc(C(F)(F)F)cc2Cl)ccc1[N+](=O)[O-]`, the result was inactive.
Same read-out and setting: the entry for `O=C1CCCO1` is “inactive”.
The same measure, in the same setting: then `c1ccc(C2CO2)cc1` (stereo not given), with “inactive”.
Regarding `O=C(N[C@H](c1ccccc1)[C@@H]1CN2CCC1CC2)c1c(Cl)ccc(C(F)(F)F)c1Cl`, the AC50 was 127000 nM (active).
In the case of `Clc1ccc(Cl)c(Cl)c1`, the result was inactive.
